Source: PubChem BioAssay
Most compounds without a hit are left out; they make up all but 6.6% or so of the library.
KB-3-1 tox = KB-3-1 parental cell cytotoxicity | KB-3-1 viability, CellTiter-Glo ATP luminescence, 72 h | Potency, µM (top dose mostly 46.1 µM), actives largely listed as cytotoxic | 400,000 tested, 1.4% active; note: % is set by controls: 0 for no effect and ±100 for the full control effect; nearly all actives have a fitted effect of over 60% in size
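Parental KB-3-1 viability, qHTS format: 72 h compound exposure, 37 °C; CellTiter-Glo; media-only wells and DMSO plates as controls; concentration-effect fits on corrected data.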
PTAP TSG101 blk = blocks PTAP/TSG101 interaction to inhibit HIV-1 budding; Q99816; Fluorescence polarization, FITC-PTAP peptide / Tsg101 binding; Potency, µM (titrated, usually from 115 µM), inactives show at the top dose activity change, negative = inhibition, most hits filed as inhibitors; 340,000 tested, under 10 active; active = well fitted inhibition curve with a large enough effect in the main read-out, with a control signal flat, not every such curve was filed as active; inconclusive = small, poorly fitted or top-dose-only effect, or effect the other way, or a change in a side signal; inactive = no such curve, though single readings can be large or run the other way; note: % of control where 0% means no effect
Target sequence (Q99816 whole entry, looked up): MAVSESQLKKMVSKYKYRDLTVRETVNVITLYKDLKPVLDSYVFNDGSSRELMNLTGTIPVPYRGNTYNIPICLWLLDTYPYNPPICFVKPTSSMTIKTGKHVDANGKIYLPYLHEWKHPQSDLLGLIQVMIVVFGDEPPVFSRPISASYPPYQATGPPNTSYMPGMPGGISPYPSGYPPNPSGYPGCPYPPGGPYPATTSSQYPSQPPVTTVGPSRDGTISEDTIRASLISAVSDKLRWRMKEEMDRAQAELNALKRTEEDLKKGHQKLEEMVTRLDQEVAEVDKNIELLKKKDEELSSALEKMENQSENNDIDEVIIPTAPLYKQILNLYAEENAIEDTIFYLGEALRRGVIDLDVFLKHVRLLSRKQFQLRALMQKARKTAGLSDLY
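Fluorescence polarization binding of Tsg101 binding domain (10 uM final) to FITC-labeled PTAP peptide (50 nM final) in HEPES pH 7.5 buffer with NaCl, Tween 20, EDTA, TCEP. Compounds added before peptide; binding 20 min at RT.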
KB-V1 MDR tox = KB-V1 MDR subline cytotoxicity | Potency, µM (titrated, usually from 46.1 µM), most hits filed as cytotoxic | 400,000 tested, 3.4% active | KB-V1 MDR cells viability, CellTiter-Glo, 72 h | AID 1347076; note: % is set by controls: 0 for no effect and ±100 for the full control effect; nearly all actives have a fitted effect of over 60% in size
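In this primary screen, KB-V1 cells overexpressing P-gp are incubated with library compounds (lowest to highest concentration) for 72 h at 37 degrees C before a luminescent ATP viability read.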
MCF10A rereplic = DNA re-replication induction in MCF 10a cells; MCF 10A DNA re-replication, Hoechst nuclear intensity, 48 h; Potency, µM (titrated, usually from 46.1 µM), without a hit: at the top dose activity, positive = re-replication, hits mostly activators; 350,000 tested, 2.9% active; AID 624296; note: % of control where 0% means no effect; nearly all actives have a fitted effect of over 50% in size
SW480 rereplic = DNA re-replication induction in SW480 cells; SW480 DNA re-replication, Hoechst DNA content imaging, 48 h; Potency, µM (top dose mostly 46.1 µM), inactives show at the highest dose re-replication activation, usual class: activators; 340,000 tested, 1.8% active; note: % of control where 0% means no effect; nearly all actives have a fitted effect of over 55% in size
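First, 250 cells per well were seeded. Next, compound or vehicle (23 nL) was pinned in, plates sat 48 hr at 37 C. Finally Hoechst was added for 40 min before fluorescence scanning.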
RGS4 inh = inhibitors of human regulator of G protein signaling 4; Transcreener GDP fluorescence polarization, RGS4-accelerated GTP hydrolysis; AID 504845; 390,000 tested, 0.039% active; Potency, µM (highest dose often 114 µM), without a hit: at the top dose activity change, negative = inhibition, hits mostly inhibitors; note: % is set by controls: 0 for no effect and ±100 for the full control effect; nearly all actives have a fitted effect of over 75% in size
Target sequence (P49798 whole entry, looked up): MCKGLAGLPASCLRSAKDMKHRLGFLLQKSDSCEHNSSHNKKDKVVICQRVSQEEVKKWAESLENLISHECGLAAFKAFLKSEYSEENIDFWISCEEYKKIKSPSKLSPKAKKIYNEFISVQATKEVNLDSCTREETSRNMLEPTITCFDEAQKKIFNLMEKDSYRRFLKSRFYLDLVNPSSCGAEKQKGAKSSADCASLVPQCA
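MLSMR compounds (23 nl, pin-transferred) preincubated 10 min at room temperature with a 500nM (2x) first reagent, then RGS4 at 900nM (2x) plus Transcreener GDP mix added; fluorescence polarization (620/688 nm) read before and after 90 min at 30 °C.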
Starred values were filed as active, the others as inactive; [ ] = remark or other dose. Unless noted, calls come from the whole dose curve; as a rule, active = well fitted curve in the direction sought with a large enough effect; inconclusive = small, poorly fitted or top-dose-only effect, or another doubt; inactive = no such curve, though single readings can be large; an effect the other way counts as inactive or inconclusive. Potency is the fitted concentration of half-maximal effect.

For Cc1c(C(=O)NCc2ccc(C(C)C)cc2)sc(=O)n1Cc1ccc(S(=O)(=O)N(C)C)cc1 the results were KB-3-1 tox inconclusive and KB-V1 MDR tox 2.6µM*.
`CCOC(=O)N1CCN(C(=O)c2cnn(-c3cccc(F)c3)c2-n2cccc2)CC1` gave KB-3-1 tox inactive, KB-V1 MDR tox inactive and RGS4 inh 16%.
COc1cc(OC)nc(Oc2cc(/C=N/O)ccc2OC)n1 was read as KB-3-1 tox inconclusive, PTAP TSG101 blk -1%, KB-V1 MDR tox inconclusive, MCF10A rereplic inconclusive, SW480 rereplic 12µM* and RGS4 inh 3%.
Cn1c(SCC(=O)N/N=C/c2ccc([N+](=O)[O-])s2)nnc1-c1ccccc1 was read as KB-3-1 tox 21µM*, PTAP TSG101 blk 1%, KB-V1 MDR tox inconclusive, MCF10A rereplic 18µM*, SW480 rereplic inconclusive and RGS4 inh -1%.
For CCOC(=O)N1CCN(S(=O)(=O)c2ccc(OCC)cc2)CC1 the results were KB-3-1 tox inactive, PTAP TSG101 blk -6%, KB-V1 MDR tox 16µM*, MCF10A rereplic -1%, SW480 rereplic -2% and RGS4 inh 4%.
For Cc1ccc(C)c(OCC(=O)N/N=C/c2c(C)nn(-c3ccccc3)c2Cl)c1C the results were KB-3-1 tox inconclusive, PTAP TSG101 blk -6%, KB-V1 MDR tox 8.2µM*, MCF10A rereplic inconclusive, SW480 rereplic inconclusive and RGS4 inh -1%.
C=C1C=C(C)n2ncc(C(=O)Nc3cccc(C(=O)Nc4cccc(C(F)(F)F)c4)c3)c2N1 was read as KB-3-1 tox inconclusive and KB-V1 MDR tox inactive.
Screening CCOc1ccc(NC(=O)c2cc3ccccc3cc2O)cc1 returned KB-3-1 tox inactive, PTAP TSG101 blk 1%, KB-V1 MDR tox inactive, MCF10A rereplic 16µM*, SW480 rereplic -15% and RGS4 inh -40%.
`Cc1c(NC(=S)/C=C2\N(C)c3ccccc3C2(C)C)c(=O)n(-c2ccccc2)n1C` gave KB-3-1 tox inactive, PTAP TSG101 blk -4%, KB-V1 MDR tox 23µM*, MCF10A rereplic 2%, SW480 rereplic 3% and RGS4 inh -24%.
CC1(C(=O)Nc2cccc(Br)c2)Cc2ccccc2C(=O)O1 (stereo not given) was read as KB-3-1 tox inactive, KB-V1 MDR tox inconclusive and RGS4 inh -15%.
Oc1ccc(/C=N/N2CCN(C3c4ccccc4-c4ccccc43)CC2)cc1 was read as KB-3-1 tox inactive, PTAP TSG101 blk 0%, KB-V1 MDR tox inactive, MCF10A rereplic inconclusive, SW480 rereplic -13% and RGS4 inh -9%.
`COc1ccc(-c2csc(NC(=O)Cc3cc(OC)c(OC)c(OC)c3)n2)cc1OC` gave KB-3-1 tox inactive, PTAP TSG101 blk -3%, KB-V1 MDR tox 6.5µM*, MCF10A rereplic 3%, SW480 rereplic 2% and RGS4 inh 11%.
Screening CCOc1ccc(-c2ccc(NS(=O)(=O)c3cc(C)c(C)cc3C)cc2)nn1 returned KB-3-1 tox inactive, KB-V1 MDR tox inactive and RGS4 inh -12%.
`C=Cc1ccc(Cn2c(C)c(C(=O)NCc3ccc4c(c3)OCCO4)sc2=O)cc1` gave KB-3-1 tox inconclusive and KB-V1 MDR tox 9.2µM*.
For CCCC(=O)Nc1cc(-c2nn(C)c(=O)c3ccccc23)ccc1OC the results were KB-3-1 tox inconclusive, PTAP TSG101 blk -6%, KB-V1 MDR tox inconclusive, MCF10A rereplic 18%, SW480 rereplic -5% and RGS4 inh 30%.
For Cc1cc(C)c2[nH]c(O)c(N=NC(=S)NCC3CCCO3)c2c1 (stereo not given) the results were KB-3-1 tox inactive, PTAP TSG101 blk -7%, KB-V1 MDR tox inconclusive, MCF10A rereplic 13%, SW480 rereplic 13% and RGS4 inh -12%.
For COc1ccc(NC(=O)CN2CCN(S(=O)(=O)c3ccc(Cl)cc3)CC2)cc1 the results were KB-3-1 tox inactive, KB-V1 MDR tox 16µM*, MCF10A rereplic 8%, SW480 rereplic 9% and RGS4 inh -4%.
Cc1ccc2nc(-c3ccc(NC(=S)NC4CC(C)(C)NC(C)(C)C4)cc3)sc2c1 was read as KB-3-1 tox inconclusive, PTAP TSG101 blk 1%, KB-V1 MDR tox inactive, MCF10A rereplic 29µM*, SW480 rereplic inconclusive and RGS4 inh -40%.
Screening COc1cc(OC)c(NS(=O)(=O)c2c(C(=O)N3CCC(C)CC3)c(C)n(C)c2C)cc1Cl returned RGS4 inh 12%.
`Cc1noc(C)c1COc1ccc(C(=O)O)cc1` gave KB-3-1 tox inactive, PTAP TSG101 blk -5%, KB-V1 MDR tox inactive, MCF10A rereplic 13%, SW480 rereplic -13% and RGS4 inh 4%.
CCCN1C(=O)C(=O)N(CC(=O)c2cc(C)n(C3CC3)c2C)C1=O was read as KB-3-1 tox inconclusive, PTAP TSG101 blk -4%, KB-V1 MDR tox 21µM*, MCF10A rereplic 4%, SW480 rereplic 0% and RGS4 inh -8%.
COc1ccc(C(=O)NCc2ccc3c(c2)CCN3C(=O)c2ccc(C)cc2)cc1 was read as RGS4 inh -33%.
For COCC(C)n1c(C)cc(C(=O)COC(=O)c2cc(=O)[nH]c3ccccc23)c1C (stereo not given) the results were KB-3-1 tox inactive, PTAP TSG101 blk -6%, KB-V1 MDR tox 21µM*, MCF10A rereplic 7%, SW480 rereplic -3% and RGS4 inh -33%.
Screening O=C(CSc1nc(Nc2ccccc2)nc(N2CCOCC2)n1)Nc1ccc2c(c1)OCCO2 returned KB-3-1 tox inactive, PTAP TSG101 blk -1%, KB-V1 MDR tox inactive, MCF10A rereplic 18µM*, SW480 rereplic -3% and RGS4 inh 7%.
`CCn1c(SCC(=O)NCc2ccco2)nnc1-c1cccc(N(C)C)c1` gave KB-3-1 tox inactive and KB-V1 MDR tox inactive.
For Cc1ccc(Cc2c(C)nc3nc(SCC(=O)NCc4ccco4)nn3c2C)cc1 the results were KB-3-1 tox 4.6µM*, PTAP TSG101 blk -4%, KB-V1 MDR tox 8.2µM*, MCF10A rereplic 6.5µM*, SW480 rereplic inconclusive and RGS4 inh -4%.
For Cc1ccc(NC(=O)c2nc(S(=O)(=O)Cc3ccccc3)ncc2Cl)cc1 the results were KB-3-1 tox 13µM*, PTAP TSG101 blk 0%, KB-V1 MDR tox inconclusive, MCF10A rereplic inconclusive, SW480 rereplic 20% and RGS4 inh inconclusive.
